# Assays:
# Test in all cases: pooled miR-30 sensor sort-seq; sequence = guide strand
# Conditions in all cases: shRNA
# RILPL1 = molecular target: RILPL1
# RIT1 = molecular target: RIT1
# RIMKLA = molecular target: RIMKLA
# RIN3 = molecular target: RIN3
# RNPC3 = molecular target: RNPC3
# RPS6KA5 = molecular target: RPS6KA5
# RRP12 = molecular target: RRP12
# Further: reference of the scale not given here.
sequence,measurement,setting,value
TAAATAAACATTTCTTTAGAGT,sensor-assay potency score (higher = more potent),RILPL1,-1.18
TTGTTTGTCCACCACCTCCTTC,sensor-assay potency score (higher = more potent),RILPL1,-0.987
TTGGACTTGAGCTCGTTCCTCT,sensor-assay potency score (higher = more potent),RILPL1,-0.104
TAAACTCTGCCTGTCCAGCTGT,sensor-assay potency score (higher = more potent),RIT1,0.108
TCACACACCACAAAGGAGCCAT,sensor-assay potency score (higher = more potent),RIMKLA,0.0799
TAACTGGTTCTCCTTGAGCTGC,sensor-assay potency score (higher = more potent),RIN3,-1.24
TAGATGAGTTTGCAGGTCTTGA,sensor-assay potency score (higher = more potent),RIN3,-0.805
TGTCTAGCTGCTTCTTGCCGGG,sensor-assay potency score (higher = more potent),RIN3,-0.191
TCCTGCAGCAAGAACACCTTGG,sensor-assay potency score (higher = more potent),RILPL1,-0.555
TGTTTTGATGAGCTTCTCCAGG,sensor-assay potency score (higher = more potent),RIN3,-1.05
TAGCATTTGCCTCACACACCAC,sensor-assay potency score (higher = more potent),RIMKLA,-0.761
TATTCGAGCACCTCGGCCGAGC,sensor-assay potency score (higher = more potent),RIN3,-1.09
TAATGTTGTAGCCAGGTTCGGG,sensor-assay potency score (higher = more potent),RIMKLA,-0.494
TAAGTCTCTACTGACACAGTAG,sensor-assay potency score (higher = more potent),RIN3,-0.266
TTAGCCTCTTCCATACACTGTT,sensor-assay potency score (higher = more potent),RIT1,-0.476
TGAGAAGTTGACATCCTTGTGG,sensor-assay potency score (higher = more potent),RILPL1,0.201
TTTGATGAGCTTCTCCAGGATG,sensor-assay potency score (higher = more potent),RIN3,-0.966
TTGGACTCGACAGTCCTGGGAG,sensor-assay potency score (higher = more potent),RIMKLA,0.0465
ATCAATGCCACAGAAGTCCATG,sensor-assay potency score (higher = more potent),RIMKLA,-1.18
TTCCTTAATGGTGTATTCGAGC,sensor-assay potency score (higher = more potent),RIN3,-0.939
TAGTCCTCGCGGATGCGCCGGT,sensor-assay potency score (higher = more potent),RIMKLA,-0.762
TTGATGGTATAGACGCTCTCTG,sensor-assay potency score (higher = more potent),RIMKLA,-0.814
TAGCTGTTTGAGGTCTGACTTG,sensor-assay potency score (higher = more potent),RIT1,-0.94
TAGGAAGCCAACATTAGCATTT,sensor-assay potency score (higher = more potent),RIMKLA,-1.24
TCACTGTCTGACTGCACTGAGG,sensor-assay potency score (higher = more potent),RIMKLA,-1.83
TTAGAAACAGTGATAGCCCTGG,sensor-assay potency score (higher = more potent),RILPL1,0.299
TCGAGCAAACTGAACCACCATG,sensor-assay potency score (higher = more potent),RNPC3,-1.27
TCACTTTTTAATATTCTCCTAG,sensor-assay potency score (higher = more potent),RPS6KA5,-0.3
TTGTTGTCATCAGAGCAGCGAA,sensor-assay potency score (higher = more potent),RRP12,-1.32
TTGCTGATTATTTTGACTGCAA,sensor-assay potency score (higher = more potent),RPS6KA5,0.0107

# Source: the OligoGym collection
